Screening results (PubChem BioAssay)
Mito fusion act – qHTS Assay for Small Molecule Inhibitors of Mitochondrial Division or Activators of Mitochondrial Fusion. Potency, µM (series often up to 46.1 µM), usual class: activators. hit rate 0.23% among 320,000. S. cerevisiae fusion-defective mutant growth rescue, CellTiterGlo 48 h; note: nearly all actives have a fitted effect of over 45% in size
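Compounds are tested for their ability to restore growth of mitochondrial fusion-defective yeast strains at non-permissive 37C in YPEG medium over 48 hours. Viability is quantified by luciferase luminescence.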
KAT2A inh – qHTS Assay for Inhibitors of GCN5L2 | Histone acetyltransferase KAT2A (Homo sapiens), Q92830 | GCN5L2 HAT assay, ThioGlo1 CoA-SH fluorescence | Potency, µM (series often up to 58.9 µM), usual class: inhibitors | hit rate 0.21% among 390,000 | AID 504327, 2011
Target sequence (Q92830 whole entry, looked up): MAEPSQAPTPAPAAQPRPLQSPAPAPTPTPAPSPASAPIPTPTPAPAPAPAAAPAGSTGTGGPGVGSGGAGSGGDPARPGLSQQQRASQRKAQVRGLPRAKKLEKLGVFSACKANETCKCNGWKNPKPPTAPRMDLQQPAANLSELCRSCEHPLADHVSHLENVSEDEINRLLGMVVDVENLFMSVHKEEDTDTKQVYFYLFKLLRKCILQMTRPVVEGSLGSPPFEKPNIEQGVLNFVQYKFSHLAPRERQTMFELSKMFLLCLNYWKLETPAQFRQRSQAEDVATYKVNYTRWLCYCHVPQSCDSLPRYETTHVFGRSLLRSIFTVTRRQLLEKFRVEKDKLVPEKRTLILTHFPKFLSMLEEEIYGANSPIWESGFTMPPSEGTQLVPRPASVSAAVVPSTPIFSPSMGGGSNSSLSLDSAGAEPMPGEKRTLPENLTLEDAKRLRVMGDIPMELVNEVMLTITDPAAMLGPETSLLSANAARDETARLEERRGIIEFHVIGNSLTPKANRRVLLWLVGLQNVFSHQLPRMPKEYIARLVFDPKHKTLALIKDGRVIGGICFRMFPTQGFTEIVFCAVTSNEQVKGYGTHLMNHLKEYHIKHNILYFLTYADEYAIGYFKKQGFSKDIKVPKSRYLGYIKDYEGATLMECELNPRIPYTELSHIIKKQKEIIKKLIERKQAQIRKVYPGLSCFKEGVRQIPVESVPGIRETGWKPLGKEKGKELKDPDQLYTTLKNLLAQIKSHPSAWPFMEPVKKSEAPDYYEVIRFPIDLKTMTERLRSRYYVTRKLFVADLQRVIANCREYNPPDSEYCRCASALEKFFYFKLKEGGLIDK
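GCN5L2 (20nM final) in 50mM HEPES, 0.1mM EDTA pH 7.5, 0.01% Tween-20 was preincubated 15 min at room temperature with compound, then given ThioGlo1 (50uM), H3(1-25) peptide (75uM) and acetyl-CoA (70uM); CoA-thiol fluorescence (Ex340/Em540) was read at 0 and 20 min.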
GLS inhibitor – qHTS for Inhibitors of Glutaminase (GLS); GLS enzymatic activity, qHTS titration; Potency, µM (titrated, usually from 45.5 µM), actives largely listed as inhibitors; hit rate 0.21% among 410,000; AID 624170, 2012
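Assay buffer: 45 mM KH2PO4 pH 8.2, 0.02% Tween-20. hKGA acts on L-glutamine (1 mM solution added); product glutamate is reported by an oxidase/peroxidase Amplex Red coupling, with fluorescence taken at baseline and 30 min.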
PLK1 PBD block – qHTS for Inhibitors of PLK1-PDB (polo-like kinase 1 - polo-box domain): Primary Screen; Potency, µM, hits mostly inhibitors; Plk1 PBD binding of FITC phosphopeptide, fluorescence polarization; hit rate 2.8% among 360,000; note: series mostly up to about 57 µM; nearly all actives have a fitted effect of over 65% in size
PKM2 activator – qHTS Assay for Activators of Human Muscle isoform 2 Pyruvate Kinase; Pyruvate kinase PKM (Homo sapiens), P14618; purified PKM2, Kinase-Glo ATP luminescence, activation; response scale: 0% is enzyme alone, no compound; Potency, µM (top dose mostly 57.5 µM), most hits filed as activators; hit rate 0.34% among 260,000; note: nearly all actives have a fitted effect of over 55% in size
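hPK-M2, >95% pure; 0.1 mM ADP / 0.5 mM PEP final; imidazole pH7.2 buffer w/ 7 mM MgCl2, 50 mM KCl; 1 h RT; Kinase-Glo lum. Intermediate enzyme activity for dual inhibitor/activator qHTS.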
VDR inh – Inhibitors of the vitamin D receptor (VDR): qHTS; VDR-SRC2-3 peptide fluorescence polarization, 2 h; Potency, µM, most hits filed as inhibitors; hit rate 0.93% among 400,000; AID 504847, 2011
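Fluorescence polarization assay of small-molecule disruption of VDR binding to coregulator peptide SRC2-3. Compounds and controls pin-transferred, then read after 2 h incubation at ambient room temperature.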
Numbers stand for hits; – = inactive; ? = inconclusive; · = no result given; [ ] = remark or other dose. A selection: hits, their analogues and other compounds. The true share with any hit is near 3.4%. Calls come from the whole dose curve; as a rule, active = well fitted curve in the direction sought with a large enough effect; inconclusive = small, poorly fitted or top-dose-only effect, or another doubt; inactive = no such curve, though single readings can be large; an effect the other way counts as inactive or inconclusive.

SMILES	Mito fusion act	KAT2A inh	GLS inhibitor	PLK1 PBD block	PKM2 activator	VDR inh
Nc1cc(N)nc(SCc2cc(=O)oc3cc4c(cc23)CCC4)n1	–	–	–	27µM	–	–
C=CC(C)N1C(=O)S/C(=C\c2ccc(N3CCOCC3)cc2C)C1=O (stereo not given)	–	–	–	?	–	–
CCn1ccnc1CN(C)C(=O)C1CCC(=O)N(Cc2cccc(F)c2)C1 (stereo not given)	–	–	–	–	·	–
O=C(CCn1ccc2cc(S(=O)(=O)N3CCCC3)ccc21)NCc1cccc(F)c1	–	–	?	7.52µM	–[0.46 µM]	?
CCOC(=O)c1[nH]c(C)c(CCC(=O)Nc2ccccc2OCC)c1C	·	–	–	·	·	–
Cc1cccc(OCCN2C(=O)C(=O)c3cccc(C)c32)c1	–	–	–	–	–	?
COc1cc(/C=C2/NC(=O)N(CC(=O)Nc3cccc(C)c3)C2=O)ccc1OCC(N)=O	–	–	–	27µM	–	?
S=c1[nH]nc(-c2cc3c(s2)-c2ccccc2CC3)o1	–	?	–	21µM	–	?
Oc1cccc(/C=N/n2c(C3CCCCC3)n[nH]c2=S)c1	–	–	–	?	·	–
O=C(O)CC1S/C(=N/N=C/c2ccc(-c3ccc(Cl)c([N+](=O)[O-])c3)o2)NC1=O (stereo not given)	–	–	–	–	–	–
Nc1ccc2oc(-c3ccccc3Cl)nc2c1	–	–	–	–	–	–
Cc1c2oc3c(C)ccc(C(=O)NC4C(=O)NC(C(C)C)C(=O)N5CCCC5C(=O)N(C)CC(=O)N(C)C(C(C)C)C(=O)OC4C)c3nc-2c(C(=O)NC2C(=O)NC(C(C)C)C(=O)N3CCCC3C(=O)N(C)CC(=O)N(C)C(C(C)C)C(=O)OC2C)c(N)c1=O (stereo not given)	·	–	·	·	·	–
CC1=CC2=NC(=O)CC(C)(C(=O)N(CC(=O)NC3CCCC3)c3cc(C)cc(C)c3)N2C=C1 (stereo not given)	–	–	–	27µM	–	?
CCc1c(C)nc(N2CCN(c3ccc(Cl)cc3)CC2)[nH]c1=O	–	–	–	24µM	–	?
O=C1C2C3C=CC(C3)C2C(=O)N1/N=C/c1cn(Cc2ccccc2)c2ccccc12 (stereo not given)	–	–	–	–	–	–
NC(=O)C1(N2CCCCC2)CCN(C(=O)c2ccc(-n3cnnn3)cc2)CC1	–	–	–	27µM	–	–
S=C(Nc1ccccc1)N1N=C(c2cccs2)CC1c1cccs1 (stereo not given)	–	–	?	12µM	–	79µM
CCOc1ccc(S(=O)(=O)n2nc(C)c(S(=O)(=O)N3CCCCC3)c2C)cc1	·	–	–	·	·	–
C=C(C)C(=O)Nc1cccc(C2=NOC3(C2)C[C@@H](C(N)=O)N(C(=O)C2(C)CC2)C3)c1 (stereo not given in full)	–	–	28µM	?	–	–
COc1ccc(C(=O)N/C(N)=N/c2nc3ccccc3o2)cc1	–	–	–	–	–	–
COc1ccc(C=C(C#N)C(=O)c2ccccc2)cc1	·	·	–	6.7µM	·	·
CC1=C(CC(=O)NCC(=O)NCC(=O)O)c2cc(F)ccc2/C1=C/c1ccc(S(C)=O)cc1 (stereo not given)	–	–	–	–	·	–
COc1ccc(CCNC(=O)Cn2c(=O)nc(-c3ccccc3)c3ccccc32)cc1OC	·	–	–	·	·	–
CC(C)c1cc(C(=O)Nc2sc3c(c2C#N)CCC3)no1	–	–	–	23.8µM	–	–
CC(=C\c1ccccc1)/C=C1/SC(=O)N(CCCC(=O)Nc2ccc(C(=O)O)cc2)C1=O	–	–	–	–	–	–
SMILES	Mito fusion act	KAT2A inh	GLS inhibitor	PLK1 PBD block	PKM2 activator	VDR inh
O=C(c1ccc2c(=O)n3c(nc2c1)CCCCC3)N1CCN(c2ccc(F)cc2)CC1	–	–	–	–	–	–
CCOc1ccccc1C(=O)N(Cc1ccc(C)o1)C1CCS(=O)(=O)C1 (stereo not given)	–	–	–	18.9µM	–	?
O=C1CCCc2nc(N3CCN(c4ccccc4)CC3)ncc21	–	–	–	30µM	–	–
CCn1ccc(C(=O)Nc2ccc3c(c2)CCC3)n1	–	–	–	–	·	–
COCc1c(C(=O)OC)nnn1-c1ccc(C(F)(F)F)cc1[N+](=O)[O-]	–	–	–	27µM	–	–
CC(C)=NOc1nc(N(C)C)nc(N2CCOCC2)n1	–	–	–	30µM	–	?
O=C(/C=C/c1ccccc1)c1ccc(O)cc1	·	–	·	·	·	44.7µM
O=C(NCCCn1ccnc1)c1cc(-c2cccs2)on1	–	2.2µM	–	–	–	–
O=C(COc1ccc2c(c1)oc(=O)c1ccccc12)N[C@@H](Cc1c[nH]c2ccccc12)C(=O)O	–	25µM	–	–	–	–
CCN(CC)C(=O)c1sc(NC(=O)c2ccncc2)c(C(=O)OC)c1C	–	–	–	–	–	?
O=C(NCC1CCCO1)c1ccc(C(=O)NCC2CCCO2)cc1 (stereo not given)	–	–	–	–	–	–
COC(=O)/C=C1/S/C(=N/NC(=O)c2ccccc2OC)NC1=O	–	–	–	–	·	–
Cc1ccccc1CNC(=O)C(C)Sc1ccccc1 (stereo not given)	·	·	–	–	·	·
CCCCCCCCCCOc1cc(OCCCCCCCCCC)cc(N(CC(=O)O)CC(=O)O)c1	·	?	·	·	·	50µM
CC1=NN(c2ccccc2)C(=O)/C1=C/C=C/C=C/N(C)C	–[9.22 µM]	–	–	–	–	–
COc1ccc(N(CC(=O)Nc2cc(C)ccc2C)S(=O)(=O)c2ccccc2[N+](=O)[O-])c(OC)c1	–	–	–	12µM	–	–
O=C(NCCc1ccccc1)C1CCN(C2CCN(C(=O)CC3=CCCCC3)CC2)CC1	–	–	–	–	–	–
CCOc1cc2c(C#N)c(N(CC)CC)nc(N)c2c(N)n1	·	·	–	–	·	45µM
CO/N=C(/C(=O)N[C@@H]1C(=O)N2C(C(=O)O)=C(CSc3nc(C)c(CC(=O)O)s3)CS[C@H]12)c1csc(N)n1	·	–	–	·	·	35µM
Cc1cc(NC(=O)CCCN2C(=O)c3cccc4cccc(c34)C2=O)no1	–	–	–	–	–	–
CCOc1cc(/C=N\Nc2nc(-c3ccc(C)cc3)c(NC(C)=O)s2)ccc1O	–	–	–	–	?	–
CCOC(=O)C1CCN(C(=O)CCNS(=O)(=O)c2ccc(C)cc2)CC1	–	–	–	–	·	–
